Test results from PubChem BioAssay AID624138 (Broad Institute, 2012).
Screen size: about 17,000 compounds; about 35 (0.2%) were called active.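 How the source made its calls: active means compounds whose four printed spots each show fluorescence over background unusually high for their array block, chance value under 7%; inactive means the rest.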 What follows is part of a selection rich in actives, with near analogues and random picks from the rest.

Target: Signal transducer and activator of transcription 3 (Homo sapiens) (UniProt P40763)
Sequence (P40763 whole entry, looked up): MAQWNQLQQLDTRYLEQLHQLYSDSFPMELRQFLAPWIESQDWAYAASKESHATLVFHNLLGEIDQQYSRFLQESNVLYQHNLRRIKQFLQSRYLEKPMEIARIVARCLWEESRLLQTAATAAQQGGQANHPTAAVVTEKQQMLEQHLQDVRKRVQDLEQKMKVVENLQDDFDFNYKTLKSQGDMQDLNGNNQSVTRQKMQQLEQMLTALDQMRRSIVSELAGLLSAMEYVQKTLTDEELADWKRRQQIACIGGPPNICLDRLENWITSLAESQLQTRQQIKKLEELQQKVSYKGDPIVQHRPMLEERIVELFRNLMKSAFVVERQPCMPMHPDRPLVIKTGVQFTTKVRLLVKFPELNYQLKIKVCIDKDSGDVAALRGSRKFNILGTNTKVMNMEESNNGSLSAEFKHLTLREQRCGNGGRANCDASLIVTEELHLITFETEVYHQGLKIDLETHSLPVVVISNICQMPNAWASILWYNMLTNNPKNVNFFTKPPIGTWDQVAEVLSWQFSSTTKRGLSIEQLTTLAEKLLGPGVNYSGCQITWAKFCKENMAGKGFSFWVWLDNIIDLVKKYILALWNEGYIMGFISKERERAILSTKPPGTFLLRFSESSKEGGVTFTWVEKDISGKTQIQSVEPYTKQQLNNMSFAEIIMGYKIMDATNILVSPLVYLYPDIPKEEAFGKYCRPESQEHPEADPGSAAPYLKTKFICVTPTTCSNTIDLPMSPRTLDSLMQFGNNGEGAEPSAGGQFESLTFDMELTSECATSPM
Test: small molecules binding His-tagged STAT3 – biochemical, small molecule microarray, single point, set 2, primary screen (AID 624138)
Settings: anti-His fluorescence

Row | SMILES | outcome
1 | Cc1ccc(-c2cc(C(F)(F)F)n3nc(C(=O)NCCN4CCOCC4)c(Cl)c3n2)cc1 | inactive
2 | CCO[C@@H]1OC(C(=O)N2CCOCC2)=C[C@H](C)[C@H]1CCCO | inactive
3 | C[C@@H]1CCCCO[C@@H](CN(C)C(=O)c2ccccc2)[C@H](C)CN([C@@H](C)CO)C(=O)c2cc(NS(=O)(=O)c3cn(C)cn3)ccc2O1 | inactive
4 | COc1ccc(S(=O)(=O)Nc2ccc3c(c2)C(=O)N([C@H](C)CO)C[C@@H](C)[C@@H](CN(C)Cc2ccccc2)O3)cc1 | inactive
5 | C[C@@H]1CCCCO[C@@H](CN(C)C(=O)NC2CCCCC2)[C@H](C)CN([C@H](C)CO)C(=O)c2cc(NS(=O)(=O)c3ccc(Cl)cc3)ccc2O1 | inactive
6 | Cc1ccc(-n2c(SCC(=O)Nc3ccc(F)c(F)c3)nnc2-c2ccccn2)cc1 | inactive
7 | C[C@@H]1CCCCO[C@@H](CN(C)Cc2ccncc2)[C@H](C)CN([C@@H](C)CO)C(=O)c2cc(N(C)C)ccc2O1 | inactive
8 | C[C@@H]1CN([C@H](C)CO)C(=O)c2cc(NS(=O)(=O)c3ccccc3)ccc2O[C@@H](C)CCCCO[C@@H]1CN(C)C(=O)CCC(F)(F)F | inactive
9 | C[C@@H]1CCCCO[C@H](CN(C)C(=O)Nc2cccc3ccccc23)[C@@H](C)CN([C@H](C)CO)C(=O)c2cc(NS(=O)(=O)c3cccs3)ccc2O1 | inactive
10 | C[C@@H]1CN([C@@H](C)CO)C(=O)c2cc(NS(C)(=O)=O)ccc2O[C@@H]1CN(C)C(=O)Nc1ccc(F)cc1 | inactive
11 | COC(=O)C1=C[C@H](O[C@@H]2O[C@H](CO)[C@@H](O)[C@H](O)[C@H]2O)C[C@H]2[C@]3(C)C[C@@H](c4ccoc4)OC(=O)[C@H]3CC[C@@]12C | inactive
12 | O=C(Nc1cccc(OCC(=O)N2CCOCC2)c1)C1CCCCC1 | inactive
13 | O=c1c(-c2ccc(O[C@@H]3O[C@H](CO)[C@@H](O)[C@H](O)[C@H]3O)cc2)coc2c([C@@H]3O[C@H](CO)[C@@H](O)[C@H](O)[C@H]3O)c(O)cc(O)c12 | inactive
14 | Cc1ccc(S(=O)(=O)N(C)C[C@H]2Oc3ccc(NC(=O)CCC(F)(F)F)cc3C(=O)N([C@@H](C)CO)C[C@H]2C)cc1 | inactive
15 | CNC[C@@H]1Oc2c(NC(=O)C3CCOCC3)cccc2C(=O)N([C@@H](C)CO)C[C@H]1C | inactive
16 | Cc1noc(C)c1S(=O)(=O)Nc1ccc2c(c1)C(=O)N([C@H](C)CO)C[C@H](C)[C@H](CN(C)C(=O)CCC(F)(F)F)OCCCC[C@H](C)O2 | inactive
17 | O=C(NCc1ccccc1)C1=C[C@@H](C2CCCCC2)C[C@@H](OCc2ccc(CO)cc2)O1 | active
18 | C[C@H](CO)N1C[C@H](C)[C@H](CN(C)S(=O)(=O)c2cn(C)cn2)Oc2ccc(N(C)C)cc2C1=O | inactive
19 | C[C@@H]1CN([C@H](C)CO)C(=O)CCCn2nncc2CO[C@@H]1CN(C)C | inactive
20 | C[C@@H]1CCCCO[C@@H](CN(C)C)[C@@H](C)CN([C@H](C)CO)C(=O)c2cc(NC(=O)c3ccncc3)ccc2O1 | inactive
21 | CCOC(=O)c1c(CN2CCOCC2)nc2c3ccccc3ccn12 | inactive
22 | OC[C@H]1O[C@@H](OCc2ccccc2)[C@H](O[C@@H]2OC[C@](O)(CO)[C@H]2O)[C@@H](O)[C@@H]1O | inactive
23 | C[C@@H]1CCCCO[C@@H](CN(C)Cc2ccncc2)[C@@H](C)CN([C@@H](C)CO)C(=O)c2cc(NC(=O)Nc3ccc(F)cc3)ccc2O1 | inactive

Row | SMILES | outcome
24 | CCOC(=O)c1ccc(COC(=O)c2cc(=O)[nH]c3ccccc23)o1 | inactive
25 | C[C@H](CO)N1C[C@H](C)[C@@H](CN(C)S(=O)(=O)c2cn(C)cn2)Oc2ccc(NS(=O)(=O)c3cn(C)cn3)cc2C1=O | inactive
26 | C[C@@H]1CCCCO[C@@H](CN(C)Cc2ccccc2)[C@H](C)CN([C@H](C)CO)C(=O)c2cc(NS(=O)(=O)c3cccs3)ccc2O1 | inactive
27 | COC(=O)c1c(NC(=O)c2cc(-c3ccccn3)nc3c(C)cc(C)cc23)sc(C)c1C | inactive
28 | CNC[C@@H]1Oc2c(NC(=O)Nc3ccccc3)cccc2C(=O)N([C@@H](C)CO)C[C@@H]1C | inactive
29 | C[C@H](CO)N1C[C@H](C)[C@H](CN(C)C(=O)NC2CCCCC2)Oc2c(NC(=O)c3nc4ccccc4s3)cccc2C1=O | inactive
30 | CCn1c(SCC(=O)O)nnc1-c1ccc(OC)cc1 | inactive
31 | C[C@H]1CCCCO[C@@H](CN(C)Cc2ccccc2)[C@@H](C)CN([C@@H](C)CO)C(=O)c2cc(NC(=O)CCCN(C)C)ccc2O1 | inactive
32 | COC(=O)CCCCCCC(=O)Nc1ccc(C2OC(CSc3nc(-c4ccccc4)c(-c4ccccc4)o3)CC(c3ccc([N+](=O)[O-])cc3)O2)cc1 (stereo unspecified) | inactive
33 | CC(=O)c1c(C)n(CC(=O)O)c2ccccc12 | inactive
34 | C[C@@H]1CCCCO[C@H](CN(C)C(=O)C2CCCCC2)[C@@H](C)CN([C@@H](C)CO)C(=O)c2cc(NC(=O)Nc3ccccc3)ccc2O1 | inactive
35 | COc1ccc(NC(=O)Nc2ccc3c(c2)C(=O)N([C@@H](C)CO)C[C@@H](C)[C@H](CN(C)S(=O)(=O)c2cccs2)O3)cc1 | inactive
36 | N#Cc1cccc(CSc2nnc(CCCO)n2-c2ccccc2)c1 | inactive
37 | CC(C)NC(=O)Nc1ccc2c(c1)C(=O)N([C@H](C)CO)C[C@H](C)[C@H](CN(C)Cc1ccc(C(=O)O)cc1)OCCCC[C@@H](C)O2 | inactive
38 | C[C@H](CO)N1C[C@H](C)[C@@H](CN(C)S(=O)(=O)c2ccc(Cl)cc2)Oc2ccc(NS(=O)(=O)c3cccs3)cc2CC1=O | inactive
39 | Cn1c(Cc2csc(N)n2)nnc1SC/C=C/c1ccccc1 | inactive
40 | C[C@@H]1CC[C@]2(C(=O)O)CC[C@]3(C)C(=CCC4[C@@]5(C)CC[C@H](O)[C@](C)(C(=O)O)C5CC[C@]43C)C2[C@]1(C)O (stereo partly specified) | inactive
41 | COc1c(Br)cc2c(cc(C)n2-c2ccccc2)c1OCC(O)CNC(C)C (stereo unspecified) | inactive
42 | C[C@H]1CN([C@@H](C)CO)C(=O)c2cc(N(C)C)ccc2O[C@@H]1CN(C)Cc1ccccc1 | inactive
43 | NC(=O)CSc1nnc(-c2ccccc2F)n1-c1ccccc1 | inactive
44 | CC(C)(C)[C@H]1C=C(C(=O)NCc2ccccc2)O[C@@H](OCc2ccc(CO)cc2)C1 | inactive
45 | CN(C)c1nc(Nc2nc3ccccc3[nH]2)nc(N(C)C)n1 | inactive
46 | CC(=O)OC[C@H]1O[C@@H](Oc2c(-c3ccc(O)c(O)c3)oc3cc(O)cc(O)c3c2=O)[C@H](O)[C@@H](O)[C@@H]1O | inactive
